Screens (PubChem BioAssay)
Only some compounds are listed: those with a hit (about 14% of all), similar ones and a draw of the others.
Sm TGR inh: S. mansoni TGR enzyme inhibition; Q962Y6; purified TGR, DTNB reduction, TNB absorbance 405 nm; Potency, µM (titrated, usually from 114 µM), inactives show at the top dose activity change, negative = inhibition, hits mostly inhibitors; 360,000 compounds, 3% hits; note: potency is the fitted concentration of half-maximal effect; nearly all actives have a fitted effect of over 60% in size
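Kinetic colorimetric format: TGR-catalysed, NADPH-driven DTNB reduction monitored via TNB absorbance. Enzyme dispensed at 20 nM; compound exposure 15 min at room temperature before reaction start.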
Pf growth 48h: inhibits P. falciparum growth in the first generation, 48 h; P. falciparum luciferase growth in erythrocytes, 48 h; Potency, µM (series often up to 28.7 µM), for the others: at the highest dose activity change, negative = inhibition, most hits filed as inhibitors; 310,000 compounds, 5.9% hits; AID 504832; note: potency is the fitted concentration of half-maximal effect
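In quantitative HTS format, infected erythrocytes bearing luciferase-reporter parasites were treated for a single generation at 37 C. Luminescence after adding detection reagent served as the growth measure.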
Giardia FBPA inh: blocks Giardia fructose-bisphosphate aldolase activity; AID 2451; Potency, µM (series often up to 59.6 µM), for the others: top-dose activity, negative = inhibition, actives largely listed as inhibitors; purified Giardia FBPA; 290,000 compounds, 0.71% hits; note: potency is the fitted concentration of half-maximal effect; nearly all actives have a fitted effect of over 55% in size
Target sequence (A8B2U2 whole entry, looked up): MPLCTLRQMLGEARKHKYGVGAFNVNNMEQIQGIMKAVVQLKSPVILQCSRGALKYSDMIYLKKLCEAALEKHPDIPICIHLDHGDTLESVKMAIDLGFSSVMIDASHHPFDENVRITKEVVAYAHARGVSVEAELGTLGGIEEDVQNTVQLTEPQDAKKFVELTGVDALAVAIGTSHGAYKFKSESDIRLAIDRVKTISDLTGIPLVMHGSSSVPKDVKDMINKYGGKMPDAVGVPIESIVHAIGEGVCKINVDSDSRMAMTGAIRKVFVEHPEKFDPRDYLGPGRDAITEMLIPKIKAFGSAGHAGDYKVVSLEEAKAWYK
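40 nM FBPA preincubated 10 min at RT with compound (up to 57.5 uM final), then substrate plus GAPDH/TPI/NAD/arsenate coupling and diaphorase/resazurin added. Fluorescence read after 20 min at RT, 525/598 nm.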
Pf growth 96h: P. falciparum growth inhibition at 96 hours. P. falciparum luciferase reporter growth, 96 h. Potency, µM (doses to about 28.7 µM), for inactives: top-dose activity change, negative = inhibition, hits mostly inhibitors. 320,000 compounds, 6.9% hits. AID 504834; note: potency is the fitted concentration of half-maximal effect
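Delayed-death screen, second-generation endpoint: infected erythrocytes, 2% hematocrit, 0.05% parasitemia final; 96 hours at 37 C, 5% CO2; luciferase detection reagent; luminescence decrease equals reduced growth.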
HCMV antiviral: inhibitors of human cytomegalovirus; HFF cells, HCMV-luciferase reporter, 72 h; stronger effect = lower value; activity change, negative = inhibition, % at 57.5 µM; 410,000 compounds, 4.5% hits; in the data active = activity change below about -60%; inconclusive = no clear call, values can overlap the other calls; inactive = above about -39%
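Two compound doses tested in HFFs infected with HCMV-luciferase, MOI 1 PFU/cell, 72 h at 37C. Lysate luminescence read with OneGlo; data normalized against buffer-only and 10uM Salinomycin inhibitor controls.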
* marks the source's active call; other numbers are inactive results; ? = inconclusive; . = not tested or not shown; ! = not active in a repeat; [ ] = another dose, or the depositor's remark. Unless noted, calls come from the whole dose curve; as a rule, active = well fitted curve in the direction sought with a large enough effect; inconclusive = small, poorly fitted or top-dose-only effect, or another doubt; inactive = no such curve, though single readings can be large; an effect the other way counts as inactive or inconclusive. % is set by controls: 0 for no effect and ±100 for the full control effect.

SMILES	Sm TGR inh	Pf growth 48h	Giardia FBPA inh	Pf growth 96h	HCMV antiviral
O=C1CC(C(=O)N2CCN(c3ccccn3)CC2)CN1Cc1ccccc1Cl (centres undefined)	-1%	?	.	-5%	-35
CCOC(=O)CC1Sc2ccccc2NC1=O (centres undefined)	-16%	6%	-6%	44%	8
COc1cccc(COC(=O)c2ccc3c(=O)n4c(nc3c2)CCC4)c1OC	3%	13µM*	.	?	-9
COc1ccc(C(C(=O)NC2CCCC2)N(Cc2ccccc2)C(=O)c2snc(C(N)=O)c2N)cc1OC (centres undefined)	-12%	0%	.	?	42
O=[N+]([O-])c1ccc(CNCc2cc(Cl)ccc2O)cc1	-27%	12µM*	.	?	-9
Cc1ccc(C)c(C(=O)CN2C3=NCCCN3c3ccccc32)c1	4%	7.4µM*	.	9.3µM*	?
Cc1cccc(OCC(=O)Nc2cc(Cl)ccc2-n2cncn2)c1C	-2%	?	.	?	-8
CC1CCN(c2nc3ccccc3nc2SCC(=O)Nc2ccccc2C(C)C)CC1	0%	.	.	.	8
C#Cc1ccc([C@H]2C=C(C(=O)O)O[C@@H](OCc3ccc(CO)cc3)C2)cc1	35µM*	0%	9%	0%	-10
COc1cc(C(CCN2CCCC2)c2c(OC)cc(OC)c3c2OC(=O)CC3c2ccc(N(C)C)cc2)cc(OC)c1OC (centres undefined)	.	.	-5%	.	.
CC(=O)Nc1c(C(=O)O)[nH]c2ccccc12	-22%	6%	6%	10µM*	57
CC1CCCC(C)N1C(=O)COC(=O)CCC(=O)c1ccc(F)cc1 (centres undefined)	.	.	.	.	-30
Oc1ccc(N2CCN(c3ccnc4cc(Cl)ccc34)CC2)cc1	?	3.3µM*	-6%	2.3µM*	-66*
O=C(Nc1ccc2c(c1)OCO2)c1ccc(Cl)c(S(=O)(=O)N2CCOCC2)c1	-12%	?	.	18%	-5
O=C(NC1CCN(CCc2c[nH]c3ccccc23)CC1)c1ccccc1	-33%	15µM*!	-10%	12µM*	13
Cc1cc(NC(=O)C(C)SCC(=O)Nc2cc(C(F)(F)F)ccc2N2CCCCC2)no1 (centres undefined)	4%	?	.	12µM*	-20
Cc1ccc(OCC(=O)Nc2ccc(S(=O)(=O)Nc3onc(C)c3C)cc2)cc1	89µM*	12%	22%	?	10
CCN(CC)CCCC(C)Nc1cc(/C=C/c2ccccc2Cl)nc2cc(Cl)ccc12 (centres undefined)	.	0.48µM*	.	0.6µM*	.
CC(C)c1ccc(NC(=O)c2ccc(F)c(S(=O)(=O)N3CCc4ccccc43)c2)cc1	0%	.	.	.	-9
Cc1ccc(N=C2NC(=O)/C(=C/c3cccn3C)S2)cc1C	2%	?	3%	13µM*	?
OC1CCN(Cc2cn(Cc3ccccc3)nc2-c2cc3ccccc3o2)CC1	4%	13µM*	4%	-24%	-16
Cc1cc(Cl)ccc1NC(=S)NCc1ccco1	-27%	8%	-2%	3%	-61*
Cc1cccc[n+]1CC(=O)N1c2ccccc2Sc2ccccc21	.	3.7µM*	-4%	0%	13
CC(=O)c1ccc(NC(=O)CSc2nc(=O)n(Cc3ccncc3)c3c2CCC3)cc1	5%	.	.	.	23
CC(=O)c1cn(CCOc2cc(C)ccc2C)c2ccccc12	-11%	?	-1%	?	-32
SMILES	Sm TGR inh	Pf growth 48h	Giardia FBPA inh	Pf growth 96h	HCMV antiviral
COc1ccc(NC(=S)NC2CCCCC2)cn1	-14%	11%	-6%	7%	-87*
COc1ccc(S(=O)(=O)N2CCOCC2)cc1NC(=O)C1CCN(S(=O)(=O)c2ccc(Cl)cc2)CC1	.	.	.	.	-14
COc1ccc(C(CNC(=O)c2cccc(S(=O)(=O)Nc3ccccc3OC)c2)N2CCCCC2)cc1 (centres undefined)	.	.	.	.	-99*
CCCCOc1ccc(C2c3c(-c4ccccc4O)n[nH]c3C(=O)N2Cc2ccncc2)cc1OC (centres undefined)	-7%	.	.	.	7
Cc1cc(S(=O)(=O)N2CCN(c3ccccc3F)CC2)ccc1-n1cnnn1	0%	-14%	-9%	12µM*	-77*
CCN(CC)C(=O)C1CCCN(c2ccc([N+](=O)[O-])cc2/C=N/NC(=O)c2cccc([N+](=O)[O-])c2)C1 (centres undefined)	3%	?	-7%	10µM*	3
C[C@@H]1CN([C@@H](C)CO)C(=O)c2cccc(NC(=O)c3nc4ccccc4s3)c2O[C@@H]1CN(C)CC1CC1	.	.	.	.	-23
